Results as given in PubChem BioAssay (NCI).
This is part of a sample that, as a whole, favours compounds with a hit. Of some 79,000 tested, about 15% had one in any assay. Activity calls are given as the source filed them. Cut-off read from the data, not from the text of the source: active = growth inhibition above about 70%; inactive = the rest.

Tests used:
[1] = NCI Yeast Anticancer Drug Screen. Data for the rad50 strain (AID 155);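 note: 0% = growth of vehicle-only cultures of the same strain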; details: S. cerevisiae rad50 strain growth inhibition, hits give high values; at 50.0 µM unless noted
Procedure, shortened: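 Cells are treated with compound, grown, and their growth is then scored against vehicle-only cultures of the same repair-deficient yeast strain.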

[2] = NCI Yeast Anticancer Drug Screen. Data for the mec2-1 strain (AID 157); details: S. cerevisiae mec2-1 strain, hits give high values; at 50.0 µM unless noted
Procedure, shortened: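 Growth inhibition is read against vehicle-treated controls after compound exposure of the mec2-1 yeast strain, which is defective in DNA damage repair or cell cycle control.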

[3] = NCI Yeast Anticancer Drug Screen. Data for the sgs1 mgt1 strain (AID 161);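 note: 0% = growth of cultures given vehicle only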; details: S. cerevisiae sgs1 mgt1 strain, hits give high values; at 50.0 µM unless noted
Procedure, shortened: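 Growth of a repair-deficient yeast mutant was monitored after compound treatment and expressed as inhibition relative to vehicle-treated cultures.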

[4] = NCI Yeast Anticancer Drug Screen. Data for the cln2 rad14 strain (AID 165);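 note: 0% = growth equal to vehicle treated cultures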; details: S. cerevisiae cln2 rad14 strain, hits give high values; at 50.0 µM unless noted
Procedure, shortened: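 Growth inhibition, relative to vehicle-treated controls, is the read-out. The test organism is a yeast strain with defined genetic alterations, cln2 rad14.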

[5] = NCI Yeast Anticancer Drug Screen. Data for the bub3 strain (AID 167); details: S. cerevisiae bub3 mutant strain, hits give high values; at 50.0 µM unless noted
Procedure, shortened: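 Part of a panel of yeast mutants defective in DNA damage repair or cell cycle regulation. Each strain is grown with compound, and inhibition is calculated relative to solvent-treated cultures.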

[6] = NCI Yeast Anticancer Drug Screen. Data for the mlh1 rad18 strain (AID 175); details: S. cerevisiae mlh1 rad18 strain growth inhibition, hits give high values; at 50.0 µM unless noted
Procedure, shortened: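 Cells of a genetically altered yeast strain, deficient in DNA damage repair, were treated with compound. Their growth was then compared with that of vehicle-treated cultures to give inhibition.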

Measured: growth inhibition

CC(C)(C)C(=O)NC(OC(NC(=O)C(C)(C)C)C(=O)C(C)(C)C)C(=O)C(C)(C)C (stereo unspecified)
inactive: [1] 4.05% | [2] 6.25% | [3] -21.4% | [4] -0.6% | [5] -0.1% | [6] 21%

CC(O)CCC(=O)c1nc2ccccc2s1 (stereo unspecified)
inactive: [1] -14.4% | [2] 19.2% | [3] 5.95% | [4] -6.3% | [5] 4.95% | [6] 3.5%

CC(=O)N1C(=O)c2cccc([N+](=O)[O-])c2C1=O
inactive: [1] -1.6% | [2] -11.9% | [3] -9.55% | [4] 7.15% | [5] -21.7% | [6] 11.4%

O=C1OCC(c2ccccc2)=C1c1ccccc1
inactive: [1] 22.3% | [2] -3% | [3] 20.3% | [4] -16% | [5] 6.35% | [6] 16.6%

CCCCCCCCCCCCCCCCCc1c(Cl)c(Cl)c(Cl)c(Cl)c1Cl
inactive: [1] 47% | [2] -4% | [3] 26.4% | [4] -45.1% | [5] -2.75% | [6] -6.6%

CC(=O)OCC1OC(O)C(NC(=O)C(F)(F)F)C(OC(C)=O)C1OC(C)=O (stereo unspecified)
active: [1] 99.6% | [2] 99.8% | [3] 99.7% | [4] 99% | [5] 99.3% | [6] 99.5%

CC(=O)Oc1cc(S(=O)(=O)Nc2n[nH]c(N)n2)c(S)cc1Cl
inactive: [1] -22.8% | [2] -18.3% | [3] -1.2% | [4] 11.7% | [5] -9.55% | [6] 8.45%

CCC(CC)C(=O)NCCNC(=O)C(CC)CC
inactive: [1] 5.45% | [2] -0.9% | [3] 14.2% | [4] -30.1% | [5] -10.6% | [6] -17.2%

Clc1ccc(Oc2ncnc3nc[nH]c23)cc1
inactive: [1] 3.6% | [2] 5.75% | [3] 2.85% | [4] -1.35% | [5] -1.5% | [6] 23.5%

COC(=O)C(Cc1ccccc1)N=Cc1c(O)c(O)c(C(C)C)c2cc(C)c(-c3c(C)cc4c(C(C)C)c(O)c(O)c(C=NC(Cc5ccccc5)C(=O)OC)c4c3O)c(O)c12 (stereo unspecified)
inactive: [1] 19.7% | [2] 9.7% | [3] 11.7% | [4] 17.1% | [5] 16.1% | [6] 4.75%

CCOC(=O)/C(C#N)=C/c1ccccc1Cl
inactive: [1] 12.1% | [2] -6.3% | [3] -30.6% | [4] 16.1% | [5] -20.1% | [6] 6.35%

COc1ccc2cc(N3CCCC3)ccc2c1
inactive: [1] 7.8% | [2] -7.35% | [3] 6.15% | [4] -14.8% | [5] -7.55% | [6] -37.8%

CSc1nc(N)c2cnn(Cc3ccccc3)c2n1
inactive: [1] 28.4% | [2] 12.5% | [3] 34% | [4] 8.95% | [5] 31.4% | [6] 31.4%

Cc1ccc2c(ccc3nc(N)nc(N)c32)c1
inactive: [1] -0.4% | [2] 11.5% | [3] -5.55% | [4] -42.9% | [5] -47.3% | [6] -2.65%

Cc1ccc(S(=O)(=O)CC(=O)NC(C)C)cc1
inactive: [1] -3.9% | [2] -17% | [3] 4% | [4] 17.2% | [5] 3.2% | [6] 20.8%

O=C1c2cc([N+](=O)[O-])ccc2-c2ccc3c4ccc5c6c(ccc(c7ccc1c2c73)c64)C(=O)c1cc([N+](=O)[O-])ccc1-5
inactive: [1] 14% | [2] -10.6% | [3] -3.15% | [4] 21.4% | [5] -35.2% | [6] 26.1%

CCCCN(CCCC)CC(=O)NC(=O)c1ccccc1
inactive: [1] -9.55% | [2] -5.55% | [3] 3.35% | [4] -38.5% | [5] 10.8% | [6] -14.3%

CC(C)=CC(=O)CC1(C)CCC(c2ccoc2)O1 (stereo unspecified)
inactive: [1] -18.8% | [2] -32.9% | [3] -11.6% | [4] 14% | [5] 6.35% | [6] -16%

O=C(Sc1ccc(Br)cc1)c1ccccc1
inactive: [1] 29.1% | [2] 24.2% | [3] 1.15% | [4] 13.2% | [5] 10.4% | [6] 1.25%

CC(=O)c1cccc(N=NN(C)C)c1
inactive: [1] 41% | [2] 36.5% | [3] 58% | [4] 6.35% | [5] 40.2% | [6] 46.8%

COc1ccc2[nH]c3c(=O)[nH]ncc3c2c1
inactive: [1] -1.9% | [2] -0.95% | [3] -7.5% | [4] -3.05% | [5] 9.8% | [6] 9.05%

CC(C)c1cc(C(C)C)c(S(=O)(=O)N/N=C2\C=CCC(C)(C)C2)c(C(C)C)c1
inactive: [1] 41.1% | [2] 5.05% | [3] 24.1% | [4] -47.4% | [5] -4.7% | [6] 18.9%

NC(=S)N/N=C/c1ccc(N)cn1
inactive: [1] -4.2% | [2] 17% | [3] -0.5% | [4] 0.25% | [5] 8.15% | [6] -8.8%

CCOC(=O)C1=C(c2ccccc2)OC(N)=C(C#N)C1c1ccccc1Cl (stereo unspecified)
inactive: [1] 28.4% | [2] 18.7% | [3] 24.6% | [4] -21.4% | [5] 39.9% | [6] 51.5%

CC12C=CC(=O)C(O)C1CC=CC2 (stereo unspecified)
inactive: [1] 12.6% | [2] 14.3% | [3] 4.3% | [4] 6.05% | [5] 11.4% | [6] 8.95%

C/C=C/C(=O)Nc1cccc(OC(=O)NC(C)(C)C)c1
inactive: [1] 9.2% | [2] 13.1% | [3] 3.55% | [4] -2% | [5] 18% | [6] 1.65%

O=C(O)C(C(=O)N(c1ccccc1)c1ccccc1)c1ccccc1 (stereo unspecified)
inactive: [1] 9.8% | [2] -1.05% | [3] 21.5% | [4] -51.9% | [5] 18.7% | [6] 9.75%

Cc1nn(C(=O)Cc2ccccc2)c2c1C(c1ccc(Cl)cc1)SC(N)=N2 (stereo unspecified)
inactive: [1] -30.1% | [2] -31.5% | [3] -29.1% | [4] 6.45% | [5] -23.6% | [6] -25.1%

CC(C(C#N)C(N)=O)C(C#N)C(N)=O (stereo unspecified)
inactive: [1] 10.2% | [2] 12.4% | [3] 5.5% | [4] -4.4% | [5] -23.9% | [6] 14.7%

CC(O)C(O)C(O)C(O)c1nc2ccccc2[nH]1 (stereo unspecified)
inactive: [1] -18.4% | [2] -3.35% | [3] -20.6% | [4] -37% | [5] 4.35% | [6] 9.9%

CCOC(=O)C(F)C(=O)OCC
inactive: [1] 14.8% | [2] -2.95% | [3] -1% | [4] 12.1% | [5] -4.55% | [6] -5.4%

CN(C)c1nc(NC(=O)NC(=O)c2c(F)cccc2F)nc(N(C)C)n1
inactive: [1] -2% | [2] 11.3% | [3] 1.55% | [4] 8.45% | [5] 18.8% | [6] 10.3%

O=C1CC2(C(=O)O)CC3CC2C(O1)C3I (stereo unspecified)
inactive: [1] 13.7% | [2] 10.6% | [3] 24.1% | [4] 13.1% | [5] 14.5% | [6] 21.2%

FC(F)(F)c1ccc(C2=CCCCC2)cc1
inactive: [1] 24.1% | [2] 6.45% | [3] 4.45% | [4] 24.5% | [5] -18.6% | [6] 13.2%

COCC(Br)C(OC)OC (stereo unspecified)
inactive: [1] 37.5% | [2] 9.1% | [3] 58.9% | [4] -1.05% | [5] 5.75% | [6] 68.3%

CC1=CCC2C(C)(C)CCCC2(C)C1COC1OC(OCC2C(C)=CCC3C(C)(C)CCCC23C)C2C1=CCC1C(C)(C)CCCC21C (stereo unspecified)
active: [1] 90% | [2] 89.2% | [3] 84.1% | [4] 89.6% | [5] 89.2% | [6] 88%

CCOC(=O)C(C)NC(=O)c1ccccc1 (stereo unspecified)
inactive: [1] 0.25% | [2] -8.5% | [3] -14.6% | [4] -52.2% | [5] 5.5% | [6] 0.75%

N#CNC(N)=NCCO
inactive: [1] -22.2% | [2] -2.25% | [3] -36.9% | [4] -12% | [5] -28.5% | [6] -20.6%

Cc1nc(C(N)=S)sc1C(=O)C/C(=N/N)C(=O)Nc1ccc(Cl)cc1
inactive: [1] 2.05% | [2] -8.55% | [3] 3.2% | [4] -3.65% | [5] -17.8% | [6] -20.9%

O=[N+]([O-])c1cccc(Br)c1
inactive: [1] 25.9% | [2] 22.8% | [3] -10.7% | [4] -52.6% | [5] 3.45% | [6] 5.75%

CCCC(=O)CC(=O)Nc1ccccc1
inactive: [1] 2.9% | [2] -6.3% | [3] -14.9% | [4] -23.9% | [5] -17.6% | [6] 11.2%
